# According to PubChem BioAssay (EPA / NIEHS):
# Inconclusive results are not listed. Activity calls are given as the source filed them. How the source made its calls: active means hit-call score of the fitted dose curve at least 0.9, where 1 is the maximum; inconclusive means response in the unintended direction; inactive means score below 0.9.
# Assays:
# [1] = biological target: guinea pig Opioid, Kappa 1 Receptor (OpiateK), OPRK1 (gene 100135587) (UniProt P41144); assay: NVS_GPCR_gOpiateK: NovaScreen (NVS) G Protein-Coupled Receptor Assay for guinea pig Opioid, Kappa 1 Receptor (OpiateK) (AID 2283252);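 further: radioligand displacement from kappa opioid receptor in guinea pig cerebellar membranes; active means reduced radioligand binding relative to DMSO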
# Outline: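 Guinea pig cerebellar membranes, radioligand displacement with filter-based scintillation counting, 2 h after dosing. Primary screen single concentration 25 uM in duplicate; actives retested in concentration series; loss of binding fitted versus DMSO.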
# [2] = biological target: human Serotonin, 5-Hydroxytryptamine Receptor 5A (5HT5A), HTR5A (gene 3361) (UniProt P47898); assay: NVS_GPCR_h5HT5A: NovaScreen (NVS) G Protein-Coupled Receptor Assay for human Serotonin, 5-Hydroxytryptamine Receptor 5A (5HT5A) (AID 2283251)
# Outline: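 Cell-free radioligand displacement binding on HEK293-derived membrane protein, 1 h incubation, filter-based scintillation counting. Primary screen in duplicate at 25 uM, actives followed in concentration series; loss of signal fitted versus DMSO.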
# [3] = biological target: human Serotonin, 5-Hydroxytryptamine Receptor 7 (5HT7), HTR7 (gene 3363) (UniProt P34969); assay: NVS_GPCR_h5HT7: NovaScreen (NVS) G Protein-Coupled Receptor Assay for human Serotonin, 5-Hydroxytryptamine Receptor 7 (5HT7) (AID 2283255);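 further: hits reduce specific radioligand binding relative to DMSO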
# Outline: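 Radioligand displacement on membranes from CHO cells expressing human 5HT7, 1 h incubation, filter-based scintillation counting. Primary screen used a single 25 uM concentration in duplicate; actives were followed up in concentration series.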
# [4] = biological target: human Adrenergic, Beta 1 Receptor (Adrb1), ADRB1 (gene 153) (UniProt P08588); assay: NVS_GPCR_hAdrb1: NovaScreen (NVS) G Protein-Coupled Receptor Assay for human Adrenergic, Beta 1 Receptor (Adrb1) (AID 2283258)
# Outline: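 Cell-free radioligand displacement on receptor from human neuroepithelioma cells; 2 h after dosing, filter-based scintillation counting. Primary screen in duplicate at 25 uM, actives retested in concentration series; loss of signal vs DMSO baseline.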
# [5] = biological target: human Adrenergic, Alpha 2c Receptor (Adra2C), ADRA2C (gene 152) (UniProt P18825); assay: NVS_GPCR_hAdra2C: NovaScreen (NVS) G Protein-Coupled Receptor Assay for human Adrenergic, Alpha 2c Receptor (Adra2C) (AID 2283259)
# Outline: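 Radioligand binding on Sf9-expressed receptor membranes, 1 h after chemical dosing, filter-based scintillation read-out. Loss of binding fitted positively versus DMSO; primary duplicate screen at 25 uM, actives retested in concentration series.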
# [6] = biological target: human Adrenergic, Alpha 2A Receptor (Adra2A), ADRA2A (gene 150) (UniProt P08913); assay: NVS_GPCR_hAdra2A: NovaScreen (NVS) G Protein-Coupled Receptor Assay for human Adrenergic, Alpha 2A Receptor (Adra2A) (AID 2283257)
# Outline: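 Radioligand filter-binding was run on HT29-derived membranes, cell-free, read by scintillation counting 1 h after dosing. Primary screening was in duplicate at 25 uM, with concentration series in follow-up. Loss of signal versus DMSO indicates displacement.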
# [7] = biological target: Beta-2 adrenergic receptor (Homo sapiens) (UniProt P07550); assay: NVS_GPCR_hAdrb2: NovaScreen (NVS) G Protein-Coupled Receptor Assay for human Adrenergic, Beta 2 Receptor (Adrb2) (AID 2283261)
# Outline: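 Filter-based radioligand binding using receptor prepared from CHO cells, 1 h incubation, scintillation counting. Primary screen in duplicate at 25 uM, actives retested in concentration series; loss of binding relative to DMSO.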
# [8] = biological target: human Adenosine A1 Receptor (AdoRA1), ADORA1 (gene 134) (UniProt P30542); assay: NVS_GPCR_hAdoRA1: NovaScreen (NVS) G Protein-Coupled Receptor Assay for human Adenosine A1 Receptor (AdoRA1) (AID 2283254)
# Outline: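 Membranes from human cortical tissue were incubated with radioligand and test chemical for 1 hour, then filtered and counted. Activity was taken as signal loss relative to DMSO, screened at 25 uM in duplicate before concentration-response follow-up.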
# [9] = biological target: human Adenosine A2a Receptor (AdoRA2a), ADORA2A (gene 135) (UniProt P29274); assay: NVS_GPCR_hAdoRA2a: NovaScreen (NVS) G Protein-Coupled Receptor Assay for human Adenosine A2a Receptor (AdoRA2a) (AID 2283256)
# Experimental: NVS_GPCR_hAdoRA2a is a biochemical, single-readout assay that uses extracted gene-proteins from HEK293 in a cell-free assay. Measurements were taken 1.5 hours after chemical dosing in a 96-well plate.NVS_GPCR_hAdoRA2a is one of one assay component(s) measured or calculated from the NVS_GPCR_hAdoRA2a assay. It is designed to make measurements of radioligand binding, a form of binding reporter, as detected with scintillation counting signals by Filter-based radiodetection technology.Data from the assay component NVS_GPCR_hAdoRA2a was analyzed into 1 assay endpoint. This assay endpoint, NVS_GPCR_hAdoRA2a, was analyzed in the positive analysis fitting direction relative to DMSO as the negative control and baseline of activity. Using a type of binding reporter, loss-of-signal activity can be used to understand changes in the binding as they relate to the gene ADORA2A. Furthermore, this assay endpoint can be referred to as a primary readout, because the performed assay has only produced 1 assay endpoint. To generalize the intended target to other relatable targets, this assay endpoint is annotated to the gpcr intended target family, where the subfamily is rhodopsin-like receptor.
# Binding assays used specific radioligands (tritiated, iodinated) with non-radioactive competitive displacement ligands in agonist or antagonist protocols (as indicated) and various reference compounds and inhibitors to titrate specific binding to receptors and transporters. Most enzyme assays (CYPs, kinases, phosphatases, proteases, HDACs) used recombinant protein and specific substrates (fluorescence mostly, some colorimetric and radioactive) and inhibitors, followed by a biochemical separation of substrate and product. All assays for the biochemical HTS were initially run in duplicate at a single concentration (10 uM for CYP450 assays and 25 uM for all others). […] Each assay was run with positive and negative controls, and concurrent controls on every plate. […]
# [10] = biological target: human Serotonin, 5-Hydroxytryptamine Receptor 6 (5HT6), HTR6 (gene 3362) (UniProt P50406); assay: NVS_GPCR_h5HT6: NovaScreen (NVS) G Protein-Coupled Receptor Assay for human Serotonin, 5-Hydroxytryptamine Receptor 6 (5HT6) (AID 2283253)
# Outline: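 Radioligand binding to 5HT6 in HEK293-derived membranes, cell-free, 1 h after dosing; bound ligand measured by filter-based scintillation counting. Primary screen in duplicate at 25 uM; actives retested in concentration series.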
# human Adenosine A1 Receptor (AdoRA1), ADORA1 (gene 134), sequence (P30542 whole entry, looked up): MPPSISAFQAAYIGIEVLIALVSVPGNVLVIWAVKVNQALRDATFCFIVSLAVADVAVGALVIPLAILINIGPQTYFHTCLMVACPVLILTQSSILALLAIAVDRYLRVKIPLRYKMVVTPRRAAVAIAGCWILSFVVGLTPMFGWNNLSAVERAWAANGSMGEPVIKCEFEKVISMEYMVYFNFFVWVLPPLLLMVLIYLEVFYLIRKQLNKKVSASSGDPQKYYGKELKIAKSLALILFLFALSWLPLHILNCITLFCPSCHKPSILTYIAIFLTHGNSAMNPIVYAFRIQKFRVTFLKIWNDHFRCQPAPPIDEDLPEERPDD
# human Serotonin, 5-Hydroxytryptamine Receptor 6 (5HT6), HTR6 (gene 3362), sequence (P50406 whole entry, looked up): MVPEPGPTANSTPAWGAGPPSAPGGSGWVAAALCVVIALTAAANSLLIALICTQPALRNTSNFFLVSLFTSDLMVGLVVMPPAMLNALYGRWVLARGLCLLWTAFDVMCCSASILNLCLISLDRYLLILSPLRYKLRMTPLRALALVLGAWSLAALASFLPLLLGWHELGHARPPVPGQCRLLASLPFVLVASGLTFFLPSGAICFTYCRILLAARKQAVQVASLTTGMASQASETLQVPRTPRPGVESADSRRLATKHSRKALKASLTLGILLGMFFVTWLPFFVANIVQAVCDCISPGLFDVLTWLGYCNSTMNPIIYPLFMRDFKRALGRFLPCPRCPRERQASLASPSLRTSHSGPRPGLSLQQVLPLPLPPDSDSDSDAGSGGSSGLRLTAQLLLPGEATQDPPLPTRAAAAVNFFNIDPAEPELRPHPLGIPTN
# human Adenosine A2a Receptor (AdoRA2a), ADORA2A (gene 135), sequence (P29274 whole entry, looked up): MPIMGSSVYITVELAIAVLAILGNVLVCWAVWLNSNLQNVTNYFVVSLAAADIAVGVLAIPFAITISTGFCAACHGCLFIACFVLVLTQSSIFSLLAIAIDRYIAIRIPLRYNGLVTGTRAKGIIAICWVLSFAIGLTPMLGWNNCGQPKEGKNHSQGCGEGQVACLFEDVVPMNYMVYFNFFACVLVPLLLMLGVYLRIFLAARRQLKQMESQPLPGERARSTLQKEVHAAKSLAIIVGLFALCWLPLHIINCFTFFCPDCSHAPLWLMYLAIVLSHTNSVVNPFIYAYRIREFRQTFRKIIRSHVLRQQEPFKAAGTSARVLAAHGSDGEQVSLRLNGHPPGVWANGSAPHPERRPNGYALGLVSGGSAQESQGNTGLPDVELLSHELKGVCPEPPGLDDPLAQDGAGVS
# human Serotonin, 5-Hydroxytryptamine Receptor 7 (5HT7), HTR7 (gene 3363), sequence (P34969 whole entry, looked up): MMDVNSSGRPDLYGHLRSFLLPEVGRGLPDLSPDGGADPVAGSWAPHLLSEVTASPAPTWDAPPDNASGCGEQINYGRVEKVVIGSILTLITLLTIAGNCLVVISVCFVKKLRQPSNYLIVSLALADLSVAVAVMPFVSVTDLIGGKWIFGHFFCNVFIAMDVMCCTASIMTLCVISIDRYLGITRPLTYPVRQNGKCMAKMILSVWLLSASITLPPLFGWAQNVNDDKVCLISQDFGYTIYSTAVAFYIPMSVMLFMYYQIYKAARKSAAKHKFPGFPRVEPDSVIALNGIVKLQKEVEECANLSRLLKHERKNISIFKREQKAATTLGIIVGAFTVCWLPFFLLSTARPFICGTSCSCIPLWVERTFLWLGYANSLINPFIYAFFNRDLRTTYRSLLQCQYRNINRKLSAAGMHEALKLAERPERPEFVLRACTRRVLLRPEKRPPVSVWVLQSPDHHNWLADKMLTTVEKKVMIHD
# human Adrenergic, Alpha 2c Receptor (Adra2C), ADRA2C (gene 152), sequence (P18825 whole entry, looked up): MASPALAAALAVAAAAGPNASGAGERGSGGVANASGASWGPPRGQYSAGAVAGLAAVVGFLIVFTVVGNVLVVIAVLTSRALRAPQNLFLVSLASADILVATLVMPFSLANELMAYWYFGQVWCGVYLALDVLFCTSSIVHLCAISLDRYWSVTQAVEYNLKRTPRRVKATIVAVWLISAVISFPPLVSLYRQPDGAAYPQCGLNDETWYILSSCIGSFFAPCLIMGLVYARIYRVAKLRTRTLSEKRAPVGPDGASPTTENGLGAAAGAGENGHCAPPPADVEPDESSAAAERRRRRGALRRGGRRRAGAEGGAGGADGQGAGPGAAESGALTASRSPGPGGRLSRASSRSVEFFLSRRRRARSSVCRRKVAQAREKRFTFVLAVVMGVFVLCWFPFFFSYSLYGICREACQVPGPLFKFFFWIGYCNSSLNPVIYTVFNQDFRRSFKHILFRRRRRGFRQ
# guinea pig Opioid, Kappa 1 Receptor (OpiateK), OPRK1 (gene 100135587), sequence (P41144 whole entry, looked up): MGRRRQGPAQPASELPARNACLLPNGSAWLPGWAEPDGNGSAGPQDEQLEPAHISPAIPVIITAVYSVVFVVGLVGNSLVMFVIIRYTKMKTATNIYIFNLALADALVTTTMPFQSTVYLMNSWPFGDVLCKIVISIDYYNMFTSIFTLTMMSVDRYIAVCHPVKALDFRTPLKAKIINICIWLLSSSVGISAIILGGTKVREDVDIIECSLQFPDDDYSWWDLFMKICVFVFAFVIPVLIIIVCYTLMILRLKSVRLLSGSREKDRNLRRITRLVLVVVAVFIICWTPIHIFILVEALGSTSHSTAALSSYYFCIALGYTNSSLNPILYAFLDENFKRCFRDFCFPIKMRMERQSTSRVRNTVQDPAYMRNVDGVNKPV
# Beta-2 adrenergic receptor (Homo sapiens), sequence (P07550 whole entry, looked up): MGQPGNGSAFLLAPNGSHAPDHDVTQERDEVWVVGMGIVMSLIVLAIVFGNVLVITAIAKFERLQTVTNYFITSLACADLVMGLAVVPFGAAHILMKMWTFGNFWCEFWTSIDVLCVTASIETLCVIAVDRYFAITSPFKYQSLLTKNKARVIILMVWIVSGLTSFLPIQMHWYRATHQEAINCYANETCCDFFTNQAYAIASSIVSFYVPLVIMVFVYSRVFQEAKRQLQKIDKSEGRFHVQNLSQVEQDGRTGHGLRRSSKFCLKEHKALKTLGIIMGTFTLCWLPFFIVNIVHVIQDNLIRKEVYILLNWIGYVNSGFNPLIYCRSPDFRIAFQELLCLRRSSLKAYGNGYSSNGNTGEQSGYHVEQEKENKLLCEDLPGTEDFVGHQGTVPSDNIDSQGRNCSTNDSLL
# human Serotonin, 5-Hydroxytryptamine Receptor 5A (5HT5A), HTR5A (gene 3361), sequence (P47898 whole entry, looked up): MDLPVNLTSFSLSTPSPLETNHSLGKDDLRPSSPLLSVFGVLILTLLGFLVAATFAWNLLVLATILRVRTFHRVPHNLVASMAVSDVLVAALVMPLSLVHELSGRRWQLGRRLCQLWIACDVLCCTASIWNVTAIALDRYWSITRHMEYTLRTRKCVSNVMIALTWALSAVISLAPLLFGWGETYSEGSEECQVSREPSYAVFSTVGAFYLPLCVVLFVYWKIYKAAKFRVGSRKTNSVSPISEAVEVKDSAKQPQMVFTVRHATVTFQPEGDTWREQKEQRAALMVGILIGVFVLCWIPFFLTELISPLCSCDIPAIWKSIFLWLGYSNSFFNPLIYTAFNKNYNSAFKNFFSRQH
# human Adrenergic, Beta 1 Receptor (Adrb1), ADRB1 (gene 153), sequence (P08588 whole entry, looked up): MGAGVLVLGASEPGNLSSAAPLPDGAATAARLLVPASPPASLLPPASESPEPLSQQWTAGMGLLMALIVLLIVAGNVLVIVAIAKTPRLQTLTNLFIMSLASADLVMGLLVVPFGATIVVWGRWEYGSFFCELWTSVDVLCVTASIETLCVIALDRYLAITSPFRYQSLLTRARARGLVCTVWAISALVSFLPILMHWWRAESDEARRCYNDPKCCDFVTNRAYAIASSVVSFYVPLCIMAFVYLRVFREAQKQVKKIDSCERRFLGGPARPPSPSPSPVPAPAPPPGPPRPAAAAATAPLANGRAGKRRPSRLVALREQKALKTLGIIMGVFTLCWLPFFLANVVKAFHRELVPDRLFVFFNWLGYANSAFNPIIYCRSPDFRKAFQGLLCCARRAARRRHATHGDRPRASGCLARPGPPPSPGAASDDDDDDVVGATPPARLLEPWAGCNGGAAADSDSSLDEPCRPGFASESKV
# human Adrenergic, Alpha 2A Receptor (Adra2A), ADRA2A (gene 150), sequence (P08913 whole entry, looked up): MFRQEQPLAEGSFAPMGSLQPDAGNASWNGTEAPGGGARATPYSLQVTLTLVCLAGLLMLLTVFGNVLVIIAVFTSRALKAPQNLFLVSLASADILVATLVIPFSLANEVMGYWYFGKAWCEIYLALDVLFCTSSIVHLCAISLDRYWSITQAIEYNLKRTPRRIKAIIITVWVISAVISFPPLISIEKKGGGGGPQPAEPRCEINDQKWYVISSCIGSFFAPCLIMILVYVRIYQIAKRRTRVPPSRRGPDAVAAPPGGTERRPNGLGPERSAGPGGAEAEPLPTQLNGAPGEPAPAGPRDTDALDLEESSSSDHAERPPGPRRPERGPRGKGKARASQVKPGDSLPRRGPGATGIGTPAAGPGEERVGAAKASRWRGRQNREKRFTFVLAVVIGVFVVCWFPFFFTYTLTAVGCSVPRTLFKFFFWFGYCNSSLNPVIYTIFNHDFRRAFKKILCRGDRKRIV
compound,measurement,setting,value
CCN(CC)C(=O)C(C)Oc1cccc2ccccc12 (stereo not drawn),AC50,[1],25 µM (active)
O=C1C2CC=CCC2C(=O)N1SC(Cl)(Cl)Cl (stereo not drawn),outcome,[2],inactive
same,AC50,[3],4.95 µM (active)
CC(C)=CC1C(C(=O)OCc2coc(Cc3ccccc3)c2)C1(C)C (stereo not drawn),AC50,[2],25 µM (active)
same,outcome,[3],inactive
same,AC50,[4],25 µM (active)
same,AC50,[5],25 µM (active)
Cn1c(-c2ccccc2)cc(-c2ccccc2)[n+]1C,AC50,[1],12 µM (active)
same,AC50,[3],14.8 µM (active)
same,AC50,[6],1.32 µM (active)
same,AC50,[5],3.74 µM (active)
CN=C=S,outcome,[7],inactive
CCOc1cc(C(C)(C)C)ccc1C1COC(c2c(F)cccc2F)=N1 (stereo not drawn),outcome,[8],inactive
CCOP(=S)(OCC)Oc1nc(Cl)n(C(C)C)n1,AC50,[8],8.95 µM (active)
COP(=S)(OC)SCn1nnc2ccccc2c1=O,AC50,[8],9.98 µM (active)
same,outcome,[9],inactive
same,outcome,[7],inactive
Cc1ccc(N=CN(C)C=Nc2ccc(C)cc2C)c(C)c1,AC50,[3],0.574 µM (active)
CCC(C)n1c(=O)[nH]c(C)c(Br)c1=O (stereo not drawn),AC50,[8],15.2 µM (active)
same,AC50,[3],14 µM (active)
CC1(C)C(C(=O)OC(C#N)c2cccc(Oc3ccccc3)c2)C1(C)C (stereo not drawn),AC50,[2],25 µM (active)
same,AC50,[3],25 µM (active)
CN/C(=N\[N+](=O)[O-])NCc1cnc(Cl)s1,outcome,[2],inactive
COCC(C)N(C(=O)CCl)c1c(C)csc1C (stereo not drawn),AC50,[1],15.5 µM (active)
OC(c1ccc(Cl)cc1)(c1ccc(Cl)cc1)C(Cl)(Cl)Cl,outcome,[2],inactive
same,outcome,[3],inactive
CC1(C)C(C=C(Cl)Cl)C1C(=O)OC(C#N)c1cccc(Oc2ccccc2)c1 (stereo not drawn),outcome,[2],inactive
same,AC50,[3],6.91 µM (active)
COC(=O)NS(=O)(=O)c1ccc(N)cc1,outcome,[7],inactive
CC(C)Nc1nc(Cl)nc(NC(C)C)n1,AC50,[4],6.34 µM (active)
CC1(C)CON(Cc2ccccc2Cl)C1=O,outcome,[5],inactive
Cc1cc(C)nc(Nc2ccccc2)n1,AC50,[9],10.9 µM (active)
CO/N=C(/C1=NOCCO1)c1ccccc1Oc1ncnc(Oc2ccccc2Cl)c1F,outcome,[2],inactive
same,outcome,[1],inactive
same,outcome,[8],inactive
CC(C)N1C(=O)N(c2ccccc2)CSC1=NC(C)(C)C,outcome,[2],inactive
same,outcome,[10],inactive
CCOC(=O)C(C)OC(=O)c1cc(Oc2ccc(C(F)(F)F)cc2Cl)ccc1[N+](=O)[O-] (stereo not drawn),AC50,[2],6.67 µM (active)
same,AC50,[3],15.3 µM (active)
CCCCC(O)(Cn1cncn1)c1ccc(Cl)cc1Cl (stereo not drawn),outcome,[2],inactive
same,AC50,[1],17.8 µM (active)
same,outcome,[10],inactive
same,AC50,[3],16.6 µM (active)
Nc1cnn(-c2ccccc2)c(=O)c1Cl,AC50,[8],8.18 µM (active)
same,AC50,[9],32.6 µM (active)
N#Cc1c[nH]cc1-c1cccc2c1OC(F)(F)O2,outcome,[10],inactive
same,outcome,[7],inactive
Nc1c(Cl)c(F)nc(OCC(=O)O)c1Cl,outcome,[5],inactive
COC(=O)N(C(=O)N1CO[C@@]2(C(=O)OC)Cc3cc(Cl)ccc3C2=N1)c1ccc(OC(F)(F)F)cc1,outcome,[3],inactive
CCCN(CC)CC1COC2(CCC(C(C)(C)C)CC2)O1 (stereo not drawn),AC50,[1],14.3 µM (active)
same,AC50,[3],8 µM (active)
same,AC50,[6],3.99 µM (active)
Nc1c(Cl)c(Cl)nc(C(=O)O)c1Cl,outcome,[7],inactive
